The source of these data is PubChem BioAssay (NCI).

Compounds without any hit were thinned out: in the full panel of roughly 83,000, 20% have a hit.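 Values shown are percent growth following 48 h exposure of cells in 96-well plates to a single concentration of compound; below 10 was considered active.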 The source made the active and inactive calls.

This experiment has as its system KM12 colon. In words: NCI-60 one-dose screen, 48 h (100 = growth as untreated, 0 = no growth, -100 = all killed). The settings on record: 10 µM unless noted. As to the method: Growth inhibition of the KM12 human tumor cell line is measured as a screen for anti-cancer activity. Cells are grown in 96 well plates and exposed to the test compound for 48 hours. Compounds are tested at a single concentration, which is 10^-5 M for most compounds. The reported endpoint is percent growth (GI% or GIPRCNT), where numbers from 0 - 100% represent growth inhibition, and numbers from -100% - 0 represent cell death. For example, a value of 40 represents 60% growth inhibition. A value of 0 means no net growth occurred over the course of the experiment. A value of -40 indicates 40% of cells at the beginning of the experiment died by the end of the experiment. A value of -100 means all cells are dead at the end of the experiment.
NCI-60 Human Tumor Cell Lines Screen was performed using the standard one-dose NCI protocol, which is described in more detail at https://dtp.cancer.gov/discovery_development/nci-60/default.htm.
Compounds with GIPRCNT values below 10 were considered active. Activity score was based on GIPRCNT using the following formula: […]
Score is 0 for GIPRCNT values of 100 or above, 50 for GIPRCNT values of 0, and 100 for GIPRCNT values of -100.
In the case of `C=C(C)[C@@H]1CC[C@]2(CO)CC[C@]3(C)[C@H](CC[C@@H]4[C@@]5(C)C=C(C#N)C(=O)C(C)(C)[C@@H]5CC[C@]43C)[C@@H]12`, the growth was 6.43% (active).
Consider `CC1(C)N=C(N)N=C(N)N1c1cccc(CN)c1`, for which the growth is 101% (inactive).
With `CCO/C=N/C1=C(C#N)C(c2ccc(OC)cc2)c2c(c3ccccc3n(C)c2=O)O1` (stereo not given) the figure was 103% (inactive); with `C=CC(=O)Nc1cccc(C)c1Nc1cc(-c2cccnc2Cc2c(C)c(OC)cc(OC)c2C)ncn1`, 17.6% (inactive); with `COC(=O)Nc1nc2ccc(C(=O)C3CC3)cc2[nH]1`, -0.0812% (active).
For the molecule `O=C1CSC(c2ccc(O)cc2)N1c1nnc(Cn2cnnc2)o1` (stereo not given), the growth is 49.9% (inactive).
As to `COc1cc2cc(Oc3ccc(NC(=O)Nc4cc(C(F)(F)F)cc(C(F)(F)F)c4)cc3)c(C)nc2cc1OCCN1CCCCC1`, the growth is -78.5% (active).
With `Nc1c(-c2nc3ccccc3c(=O)[nH]2)nnn1-c1ccc(Cl)cc1` the figure was 82.8% (inactive); with `COc1ccc(OC)c(Nc2nc3nonc3nc2Nc2cccc(Br)c2)c1`, 7.96% (active).
As for `CCOC(=O)c1sc2ccc(NCc3nc[nH]c3C)cc2c1NC(=O)c1cc(OC)c(OC)c(OC)c1`, the growth was 93.7% (inactive).
For the molecule `CCOC(=O)N1CCc2c(sc3c2C(=O)N[C@H](c2ccc(OC)cc2)N3)C1`, the growth is 102% (inactive).
Consider `Cn1nnnc1-c1ccc(N)cc1`, for which the growth is 99.4% (inactive).
Then `N#Cc1c(NC(=O)c2cccc(C(F)(F)F)c2)sc2c1CCC(=O)C2`, with -21.3% (active); and `COc1ccc(N=c2nc3sc4cc(Cl)ccc4n3c(N)c2C#N)cc1`, with 24.7% (inactive).
Then `Cc1c(C(=O)O[C@H]2[C@@H]3[C@H](C)CC[C@H]3[C@]3(C)O[C@@]2(C2CCCCC2)C[C@H]3OC(=O)CO)ccc2ccccc12`, with 27.9% (inactive); and `O=C(NC1CCOCC1)c1ccc2c(c1)CN(c1ncc(Cc3cccc(-n4cccn4)c3)s1)CC2`, with 84.9% (inactive); and `NS(=O)(=O)Oc1ccc(NC(=O)C23CC4CC(CC(C4)C2)C3)cc1Cl`, with 95.8% (inactive).
Then `O=C(/C=C/C12c3ccccc3C(c3ccccc31)C1C(=O)NC(=O)C12)c1ccc(Cl)cc1` (stereo not given), with -36.6% (active).
As to `CCCCCCCCc1cc[n+](CC(=O)c2ccc(Br)cc2)cc1`, the growth was -56.8% (active).
Then `N#C/C(=C\c1ccc(Br)cc1)n1nnc2cc(Cl)c(Cl)cc21`, with 29.7% (inactive).
With `CCCCNC(=O)c1cc(NCc2cc(O)ccc2O)ccc1O` the figure was 78.4% (inactive).
Consider `CN1C[C@@H](c2ccc(Cl)cc2)[C@]2(NC(=S)N(c3ccccc3)C2=O)[C@@]12C(=O)NC1C=CC(Br)=C[C@H]12` (stereo not given in full), for which the growth was 78.5% (inactive).
Then `CN1C[C@@H](c2ccc(Cl)cc2)[C@]2(NC(=S)N(c3ccc(F)c(Cl)c3)C2=O)[C@@]12C(=O)NC1C=CC(Cl)=C[C@H]12` (stereo not given in full), with 55% (inactive).
Then `COc1cccc(-c2nc3sccn3c2-c2ccnc(NCCNS(=O)(=O)c3c(Cl)cccc3Cl)c2)c1`, with 46.7% (inactive); and `NS(=O)(=O)c1cn(-c2ncnc3nc[nH]c23)ccc1=O`, with 92.9% (inactive).
`NC(N)=N/N=C(/c1ccccc1)c1ccccc1F`: the growth is 13.8% (inactive).
Then `CCCCCCCCn1cc(C2=C(c3coc4ccc(OC)cc34)C(=O)NC2=O)c2ccccc21`, with 104% (inactive); and `C[C@H]1[C@H](C)CC[C@]2(C(=O)N3CCN(C)CC3)CC[C@]3(C)C(=CC[C@@H]4[C@@]5(C)C/C(=C/c6cccnc6)C(=O)C(C)(C)[C@@H]5CC[C@]43C)[C@H]12`, with -89.3% (active).
As to `Cc1cc(N(CCCNc2ccnc3cc(Cl)ccc23)Cc2ccccn2)nc(N2CCCC2)n1`, the growth is 82.8% (inactive).
With `C[C@@H]1C(=O)N(C[C@H](Cc2ccccc2)NC(=O)OCc2ccccc2)[C@]1(Cc1ccccc1)C(=O)OC(C)(C)C` the figure was 70.3% (inactive); with `Cc1nn(Cc2ccccc2)cc1C(=O)Nc1sc2c(c1C(N)=O)CCC(=O)C2`, 13.5% (inactive).
For the molecule `O=C(Oc1ccc[nH]c1=O)c1cc([N+](=O)[O-])cc([N+](=O)[O-])c1`, the growth was 116% (inactive).
Consider `COc1ccccc1C(=O)NC(=S)Nc1ccc(-c2nc3ccccc3[nH]2)cc1`, for which the growth is 53.2% (inactive).
With `Cc1nc(C)c(-c2nn3c(-c4cccc(F)c4)nnc3s2)s1`, the growth was 99% (inactive).
Turning to `COc1ccc(-c2c(N)n[nH]c2-c2ccccc2O)cc1OC`, the growth was 107% (inactive).
With `OC(CBr)c1ccnc2ccccc12` (stereo not given) the figure was 99.3% (inactive).
Then `C=CCOc1cccc(/C=C2\SC(=Nc3ccc(O)cc3)NC2=O)c1`, with 6.22% (active); and `O=c1[nH]nc(-c2ccc(Cl)cc2)cc1Cc1ccccc1`, with 102% (inactive).
With `CCOC(=O)C1=C(C)NC(SCc2nnc(-c3ccc(Cl)cc3)o2)=NC1c1ccc(Cl)cc1Cl` (stereo not given) the figure was 63.4% (inactive).
`Cc1[nH]c(-c2nc3ccccc3[nH]2)c(C)c1C(=O)N1CCOCC1`: the growth is 105% (inactive).
